Laboratory results taken from PubChem BioAssay (NCI).
The panel holds about 79,000 compounds, 15% with a hit somewhere; the sample as a whole holds those more often. Active and inactive are the calls of the source. No stated cut-off is given here; in the data, active means growth inhibition above about 70%; inactive means the rest.

Test: NCI Yeast Anticancer Drug Screen. Data for the bub3 strain (AID 167)
Details: S. cerevisiae bub3 mutant strain, at 5.0 µM (retest, dose inferred, filed as 0.5), active compounds read high
How it was run: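 Whole-cell yeast assay. The mutant strain was incubated with compounds, and growth inhibition was determined by comparison with vehicle-treated cells.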

| Compound | growth inhibition |
| --- | --- |
| O=CC=C(c1ccccc1)c1ccccc1 | 30% (inactive) |
| FC(F)(F)c1nc2nc(Cl)c(Cl)nc2n1CCCN1CCOCC1 | 9% (inactive) |
| BrCC[P+](c1ccccc1)(c1ccccc1)c1ccccc1 | 47% (inactive) |
| N#CSc1ccc(S(N)(=O)=O)cc1 | 5% (inactive) |
| O=[N+]([O-])c1ccc2nc3ccccc3cc2c1 | -51% (inactive) |
| O=C(NC(Nc1ccc(F)c(Cl)c1)(C(F)(F)F)C(F)(F)F)C(C(F)(F)F)C(F)(F)F | 20% (inactive) |
| O=C(/C=C\c1ccc(Cl)cc1Cl)c1cccs1 | 30% (inactive) |
| O=C(NCCCCNCCCNC(=O)c1cc(-c2ccccc2)nc2ccccc12)c1cc(-c2ccccc2)nc2ccccc12 | -8% (inactive) |
| NC(=NCc1ccccc1)N/N=C\c1ccnc2ccccc12 | -5% (inactive) |
| CCCCN(CCCC)CCSc1ccc(Cl)cc1 | 5% (inactive) |
| COc1cc(C2C3=C(COC3=O)Oc3cc4c(cc32)OCO4)ccc1O (centres undefined) | -4% (inactive) |
| C#CCCCc1ccccc1 | 0% (inactive) |
| CCc1ccc(NS(=O)(=O)c2ccccc2)c([N+](=O)[O-])c1 | -3% (inactive) |
| COc1ccc(C2c3cc4c(cc3OC(C)(O)C2C)OCO4)c(OC)c1 (centres undefined) | -4% (inactive) |
| COC(=O)c1ccc(CCC2=CC(=O)C(Br)=CC2=O)cc1 | 8% (inactive) |
| NNC(=O)CCc1ccc2ccc3ccccc3c2c1 | -11% (inactive) |
| Cn1c2ccccc2c(=O)c2cc(NC(=O)CCCCC(=O)Nc3ccc4c(c3)c(=O)c3ccccc3n4C)ccc21 | 1% (inactive) |
| CC(CC(C)(C)[N+](C)(C)C)[N+](C)(C)C (centres undefined) | 67% (inactive) |
| CC1CCN(CCC(=O)c2ccc(Cl)cc2)CC1 | 18% (inactive) |
| CCCCCCCCCCCCCCC(C(=O)[O-])[n+]1ccccc1 (centres undefined) | 5% (inactive) |

| Compound | growth inhibition |
| --- | --- |
| CNC1C(OC2C(OC3C(O)C(O)C(N=C(N)N)C(O)C3N=C(N)N)OC(C)C2(O)CO)OC(CO)C(O)C1O (centres undefined) | 5% (inactive) |
| O=C(O)c1ccccc1-c1ccccc1C(=O)Nc1ccc2c(c1)Cc1ccccc1-2 | -24% (inactive) |
| O=[N+]([O-])c1cccc2nc3ccccc3c(NCCCN3CCOCC3)c12 | 0% (inactive) |
| C=CC(C)(O)CCC1C(=C)C(O)CC2C(C)(C)CCCC12C (centres undefined) | 19% (inactive) |
| CN1c2ccc(Cl)cc2C(=O)NC1c1ccc([N+](=O)[O-])s1 (centres undefined) | -1% (inactive) |
| [O-][n+]1c2ccc(O)cc2nc2ccc(Br)cc21 | 32% (inactive) |
| O=C1c2ccccc2-c2nc3ccccc3nc21 | 21% (inactive) |
| CCCCN1C(=O)N(c2ccc(OCC)cc2)C2N(CCCC)C1C(C)(C)C2(C)C (centres undefined) | -2% (inactive) |
| CO[C@H]1C[C@](C)(O)Cc2cc3c(c(O)c21)C(=O)c1c(O)cc2c(c1C3=O)O[C@@H]1O[C@@]2(C)[C@H](O)[C@@H](N(C)C)[C@@H]1O | -2% (inactive) |
| COc1cc2c(cc1[N+](=O)[O-])C(=O)C(Br)(Br)CCC2 | 42% (inactive) |
| O=C1OC(CCl)CN1/N=C/c1ccc([N+](=O)[O-])o1 (centres undefined) | 1% (inactive) |
| CN(C)CCOc1ccc2c(c1)C/C(=C/c1ncc([N+](=O)[O-])n1C)C2=O | 6% (inactive) |
| CCCCCCCCCCCCCCCCCCN(C)CC(COP(=O)([O-])OCC[N+](C)(C)C)OC (centres undefined) | 33% (inactive) |
| CC(C)c1ccccc1NC(=O)/C(Cl)=C(\Cl)C(=O)O | 9% (inactive) |
| O=[N+]([O-])C(=C(Sc1ccccc1)Sc1ccccc1)C(Cl)=C(Cl)Cl | -1% (inactive) |
| C(=C\c1ccccc1)/COc1ccccc1C(N1CCOCC1)n1nc2ccccc2n1 (centres undefined) | 3% (inactive) |
| O=C1C(Nc2ccccc2)=C(Oc2ccccc2)C(=O)c2ccccc21 | 16% (inactive) |
| CCN(CC)CCN1C(=O)c2cccc3cc(OC)cc(c23)C1=O | 11% (inactive) |
| CN(C)Cc1cc(N=Nc2ccc(Cl)cc2)cc(CN(C)C)c1O | 12% (inactive) |
